ssDAF12 agonist: S. stercoralis DAF-12 activation, primary screen; HEK293 ssDAF-12/GRIP1 lit1-tk-luc reporter, luminescence; % of 3 µM dafachronic acid response; 370,000 tested, 1% active; activation, % at 6.8 µM;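 active = activation above the mean over all tested compounds plus 3 SD, cut at about 0.9% in these data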;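 note: 0% = DMSO-only wells and 100% = 3 µM delta7-dafachronic acid wells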
hgDAF12 agonist: hgDAF-12 agonism, primary luciferase screen; HEK293 GAL4-hgDAF12 UAS-luciferase reporter, agonist luminescence; normalized to butyrate control; activation, % at 6.8 µM; 370,000 tested, 1.8% active;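 active = activation above a cutoff set at the mean of all screened compounds plus 3 SD, cut at about 10% in these data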;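 note: 0% = DMSO wells and 100% = sodium butyrate wells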
DAX1 inh-1: NR0B1 (DAX1) inhibition. inhibition, % at 6.75 µM. AID 504766. P51843. HEK293 Gal4-DAX1 luciferase reporter, luminescence. 340,000 tested, 0.99% active;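 active = inhibition above the mean over all tested compounds plus 3 SD, cut at about 4.2% in these data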;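 note: 0% = DAX1-transfected cells with DMSO and 100% = empty-vector control cells with DMSO; inhibition shows as a rise in luminescence from relieved DAX1 repression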
Target sequence (P51843 207-470 limits assumed): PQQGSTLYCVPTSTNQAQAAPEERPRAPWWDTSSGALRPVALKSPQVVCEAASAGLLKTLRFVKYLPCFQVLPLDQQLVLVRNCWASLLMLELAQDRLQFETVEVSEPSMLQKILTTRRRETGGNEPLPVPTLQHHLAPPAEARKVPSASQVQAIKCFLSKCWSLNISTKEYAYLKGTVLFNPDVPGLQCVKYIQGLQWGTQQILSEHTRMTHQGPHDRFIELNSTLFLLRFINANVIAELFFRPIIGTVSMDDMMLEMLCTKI
DAX1 inh-2: blocks DAX1 repression of SF-1 activated StAR promoter. 370,000 tested, 1.1% active. HEK293T StAR-luciferase reporter, SF-1/DAX-1 repression relief. AID 652010. inhibition, % at 6.8 µM;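 active = inhibition above the mean over all tested compounds plus 3 SD, cut at about 3.6% in these data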;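 note: 0% = DAX-1 cells with DMSO and 100% = cells lacking DAX-1 with DMSO; higher inhibition means more luminescence from relief of DAX-1 repression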
hcDAF12 agonist: H. contortus DAF-12 activation, primary screen. HEK293 hcDAF-12 lit1-tk-luc reporter, luminescence; 0% DMSO, 100% Δ7-dafachronic acid. activation, % at 6.8 µM. 370,000 tested, 1.4% active. AID 652067;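 active = activation above the mean of all tested compounds plus 3 SD, cut at about 5.5% in these data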;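 note: 100% = response to 3 µM Δ7-dafachronic acid high control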
LXR ag: counter-screen for hcDAF-12 agonists: agonists of human LXR-beta; 3,400 tested, under 10 active; HEK293 Gal4-LXR tk-luc reporter, luminescence, 24 h; normalized: DMSO 0%, positive control 100%; activation, % at 6.8 µM; shares compounds with hcDAF12 agonist;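 active = mean percent activation of the reporter above a cutoff set as the average over tested compounds plus their standard deviation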
hcDAF12 conf: confirmation of H. contortus DAF-12 agonists. shares compounds with hcDAF12 agonist. HEK293 hcDAF-12 lit1-tk-luc reporter, luminescence; % of Δ7-dafachronic acid response. activation, % at 6.8 µM. 3,400 tested, 61% active. AID 743032;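 active = mean activation across triplicate tests above the threshold derived from the earlier primary screen, cut at about 5.5% in these data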;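 note: 0% = DMSO only wells and 100% = 3 µM Δ7-dafachronic acid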
Starred values were filed as active, the others as inactive; nt = not tested or not shown. Only some compounds are listed: those with a hit (about 4.1% of all), similar ones and a draw of the others.

SMILES	ssDAF12 agonist	hgDAF12 agonist	DAX1 inh-1	DAX1 inh-2	hcDAF12 agonist	LXR ag	hcDAF12 conf
COc1cccc2cc(-c3ccccc3)oc12	-0.9	0.0	nt	0.5	-2.3	nt	nt
Cc1c(NC(=O)C2CCCN(S(=O)(=O)c3ccc(Br)s3)C2)c(=O)n(-c2ccccc2)n1C (stereo unspecified)	-0.9	-1.6	nt	-1.0	-2.1	nt	nt
COc1ccc(C(=O)[C@H]2[C@H]3C(=O)N(c4ccc(C)cc4)C(=O)[C@H]3C3C=CC=NN32)cc1 (stereo partly specified)	-1.5	-1.7	nt	0.5	1.1	nt	nt
COc1ccc2c(C(=O)c3ccc(Cl)cc3)n(CCCC(N)=O)[n+]([O-])c2c1	0.2	0.5	1.3	0.5	6.9*	-0.2	3.5
Cc1ccc(NC(=O)C2CCCN2S(=O)(=O)c2cccnc2)cc1C (stereo unspecified)	-1.7	-2.4	nt	-0.8	-2.7	nt	nt
Cn1c(O)c(N=NC(=O)Cn2ccc(C(F)(F)F)n2)c2ccccc21	-0.8	1.9	-1.5	-0.1	9.1*	-0.2	0.3
COc1cccc(/C=N/Nc2ccccc2C(=O)O)c1O	1.4*	9.1	5.0*	2.7	7.8*	1.0	11.2*
COc1cccc(/C=N/NC(=O)c2ccoc2C)c1	0.2	11.2*	2.9	2.0	7.2*	0.7	5.0
Cc1ccc(OC(=O)c2oc3ccc(F)cc3c2C)c(C)c1	0.7	10.7*	1.2	0.0	8.1*	0.0	3.4
S=C(NCCCN1CCOCC1)N(Cc1ccccc1)Cc1ccccc1	-0.6	-2.3	1.1	-0.1	-2.3	nt	nt
O=C(CCCC1=NS(=O)(=O)c2ccccc2N1)N1CCN(c2ccccc2Cl)CC1	-0.6	-3.0	nt	-1.5	-2.0	nt	nt
Cc1cc(C)n(CCC(=O)N2CCc3ccccc32)n1	0.3	-1.1	0.7	0.1	6.9*	-0.2	4.0
O=S(=O)(Nc1c(O)ccc2ccccc12)c1ccc(F)cc1	1.1*	1.3	3.1	0.6	8.1*	0.5	8.6*
Nn1c(-c2cccs2)nc2sc3c(c2c1=O)CCCC3	2.0*	12.4*	4.0	1.2	21.2*	1.4	11.4*
Cc1ccc(N2CC(C(=O)Nc3nnc(SCC(=O)N4CCOCC4)s3)CC2=O)cc1 (stereo unspecified)	-0.7	-2.0	0.2	0.9	0.1	nt	nt
CC(CC(=O)N1CCc2ccccc21)n1cccn1 (stereo unspecified)	0.1	8.2	0.6	2.8	10.6*	0.0	5.7*
O=C(Nc1ccc(Cl)cc1)Nc1ccccc1Sc1ncc([N+](=O)[O-])s1	1.1*	3.8	-0.7	0.3	7.6*	-0.1	1.3
CCOc1ccc(NC(=O)CSc2nccn2Cc2ccco2)cc1	-0.6	6.2	1.2	-2.5	2.0	nt	nt
COc1ccc(CNCc2cc3c(cc2[N+](=O)[O-])OCO3)cc1	0.7	2.6	0.2	1.0	9.4*	-0.2	0.5
Cc1ccc(CNC(=O)C2CCC(=O)N(CCc3ccc(Cl)cc3)C2)cc1 (stereo unspecified)	-1.0	7.8	0.1	-0.9	0.1	nt	nt
CC(C)(C)c1ccc(C2(C)NC(=O)NC2=O)cc1 (stereo unspecified)	-0.8	0.6	2.1	-0.4	8.7*	-0.2	2.1
CCCC(=O)Nc1ccc(NC(=O)c2ccccc2F)cn1	0.8	2.7	0.7	0.2	-1.2	nt	nt
CCC(=O)NNc1ncnc2ccccc12	0.3	-0.6	1.4	0.1	6.9*	-0.1	4.7
COc1ccccc1NC(=S)NNC(=O)c1ccncc1	-1.1	3.6	-0.9	-0.1	-0.8	nt	nt
C#CCNC(=O)C[C@H]1C[C@@]2(C(=O)OC)C(=C[C@H](C(C)C)O[C@@H]2C2CC2)N(CCc2ccc(OC)c(OC)c2)C1=O	-1.2	-3.2	nt	-1.0	-2.1	nt	nt
SMILES	ssDAF12 agonist	hgDAF12 agonist	DAX1 inh-1	DAX1 inh-2	hcDAF12 agonist	LXR ag	hcDAF12 conf
Cc1ccc2c(c1)C(CS(=O)(=O)NCc1ccccc1)NC2 (stereo unspecified)	-1.3	-1.9	nt	-0.8	-1.5	nt	nt
O=C(NC1CCCc2ccccc21)c1cccc(F)c1 (stereo unspecified)	-0.7	-2.6	0.0	-0.3	0.6	nt	nt
COc1ccc2cc(C(=O)NC3CCCCC3)c(=O)oc2c1	0.3	-0.2	0.1	0.2	-1.3	nt	nt
O=C(Nc1cccc(C(F)(F)F)c1)C1CCCN(c2ncccn2)C1 (stereo unspecified)	-0.9	-2.2	-0.5	-1.0	-2.6	nt	nt
O=C(COCc1ccccc1)N1CC[C@H]2[C@H](CCCN2Cc2ccccc2)C1	-1.2	1.6	nt	-0.2	-2.5	nt	nt
O=C1C(Cl)=C(Nc2ccccc2)C(=O)c2ccccc21	0.1	3.3	1.6	1.0	7.9*	-0.4	0.6
O=C(Cc1ccc(NC(=O)C2CCN(C(=O)C3CCCC3)CC2)cc1)Nc1cccc(C(=O)N2CCCC2)c1	-0.5	2.3	nt	0.2	0.5	nt	nt
CN1CCCN(S(=O)(=O)c2ccc3c(c2)CCC(=O)N3)CC1	-0.3	-0.9	nt	-1.1	-2.1	nt	nt
C/C(=N\OCc1ccc(C#N)cc1)c1ccc(S(=O)(=O)N(C)C)cc1	-0.5	1.8	0.5	-0.5	1.3	nt	nt
O=C(Nc1cccc(F)c1)Nc1ccccn1	-0.6	8.3	3.3	1.1	8.7*	0.6	1.3
CCCn1c2ccc(C)cc2c2nnc(SCCN3CCCCC3)nc21	0.5	0.1	0.2	0.7	9.3*	-0.1	4.7
Cc1c(Cc2ccccc2)c(=O)oc2c(C)c(OCC(=O)NCC3CCC(C(=O)O)CC3)ccc12 (stereo unspecified)	0.8	2.0	1.8	0.6	7.3*	-0.4	0.0
Cc1cc(=O)[nH]c(N/N=C/c2c[nH]c3ccccc23)n1	-0.3	3.8	0.9	0.7	7.2*	0.1	2.5
CN(CCOc1ccc(Br)cc1)C(=O)CNC(=O)c1ccc2ccccc2c1	-0.8	1.6	-1.5	-0.2	-1.1	nt	nt
CCC1CCCCN1S(=O)(=O)c1ccc(NC(=O)C2CCCO2)cc1 (stereo unspecified)	-0.6	0.1	0.4	0.2	-0.6	nt	nt
CC(C)CCN(C)C1CCN(C(=O)Nc2ccc(Cl)cc2)CC1	0.2	-0.3	nt	0.2	-1.9	nt	nt
CCOC(=O)c1cn[nH]c1NC(=S)Nc1ccc(OC)cc1	0.3	9.4	-2.0	1.6	8.0*	1.5	9.3*
C[C@@H]1CCCCO[C@H](CN(C)S(=O)(=O)c2ccccc2)[C@@H](C)CN([C@H](C)CO)C(=O)c2cc(NC(=O)Cc3ccccc3)ccc2O1	-1.0	-1.4	0.2	-0.7	0.4	nt	nt
Clc1nc(-c2ccccn2)nc2scc(-c3ccccc3)c12	0.4	14.4*	1.1	2.2	11.6*	1.2	6.6*

Screening results (PubChem)
